Screens deposited in PubChem by National Center for Advancing Translational Sciences (NCATS).
The list is not random: actives were taken first. Their share in the collection is about 10%.
Gal4-VP16 FLuc: Gal4-VP16 reporter inhibition counter-screen; Drosophila S2 Gal4-VP16 UAS-luciferase, luminescence, 20 h; Potency, µM (highest dose often 53.6 µM), inactives show at the top dose activity, negative = inhibition, most hits filed as inhibitors; hit rate 3.5% among 310,000; AID 2546;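 note: Gal4-VP16 expression switched on by copper sulfate through the metallothionein promoter; % is set by controls: 0 for no effect and ±100 for the full control effect; nearly all actives have a fitted effect of over 50% in size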
KB-3-1 cytotox: kills parental KB-3-1 adenocarcinoma cells; KB-3-1 viability, CellTiter-Glo ATP luminescence, 72 h; Potency, µM (doses to about 46.1 µM), most hits filed as cytotoxic; hit rate 1.4% among 400,000; note: % is set by controls: 0 for no effect and ±100 for the full control effect; nearly all actives have a fitted effect of over 60% in size
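72 h, 37 °C compound treatment of KB-3-1 parental cells; CellTiter-Glo added, 10 min, luminescence read. Data corrected against DMSO-only plates and normalized before curve fitting.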
MCF10A rereplic: induces DNA re-replication in MCF 10a normal breast cells | MCF 10A DNA re-replication, Hoechst nuclear intensity, 48 h | Potency, µM (highest dose often 46.1 µM), inactives show top-dose activity, positive = re-replication, most hits filed as activators | hit rate 2.9% among 350,000 | AID 624296; note: % of control where 0% means no effect; nearly all actives have a fitted effect of over 50% in size
KB-V1 MDR tox: KB-V1 MDR subline cytotoxicity; KB-V1 MDR cells viability, CellTiter-Glo, 72 h; Potency, µM (top dose mostly 46.1 µM), hits mostly cytotoxic; hit rate 3.4% among 400,000; AID 1347076; note: % is set by controls: 0 for no effect and ±100 for the full control effect; nearly all actives have a fitted effect of over 60% in size
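KB-V1 cells (P-gp-expressing MDR subline of KB-3-1) in phenol-red-free DMEM with 10% FBS were exposed to library compounds over a concentration series for 72 h at 37 degrees C. Viability read by CellTiter-Glo luminescence; concentration-effect curves fitted after normalization.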
SW480 rereplic: DNA re-replication induction in SW480 cells | SW480 DNA re-replication, Hoechst DNA content imaging, 48 h | Potency, µM (doses to about 46.1 µM), without a hit: at the top dose re-replication activation, usual class: activators | hit rate 1.8% among 340,000 | AID 624297; note: % of control where 0% means no effect; nearly all actives have a fitted effect of over 55% in size
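Hoechst fluorescence of nuclei (405 nm excitation, 500-530 nm emission) measured by plate-scanning imager after 48 hr compound exposure at 37 C; re-replication scored as increased number of nuclei with elevated intensity.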
RORgamma inh: blocks mouse ROR gamma transcriptional activity | Drosophila S2 Gal4-RORgamma UAS-luciferase reporter, 20 h | Potency, µM (series often up to 53.6 µM), for inactives: top-dose activity change, negative = inhibition, hits mostly inhibitors | hit rate 5.4% among 310,000 | AID 2551; note: % is set by controls: 0 for no effect and ±100 for the full control effect; nearly all actives have a fitted effect of over 60% in size
Target sequence (P51450 whole entry, looked up, the tested form may be a part): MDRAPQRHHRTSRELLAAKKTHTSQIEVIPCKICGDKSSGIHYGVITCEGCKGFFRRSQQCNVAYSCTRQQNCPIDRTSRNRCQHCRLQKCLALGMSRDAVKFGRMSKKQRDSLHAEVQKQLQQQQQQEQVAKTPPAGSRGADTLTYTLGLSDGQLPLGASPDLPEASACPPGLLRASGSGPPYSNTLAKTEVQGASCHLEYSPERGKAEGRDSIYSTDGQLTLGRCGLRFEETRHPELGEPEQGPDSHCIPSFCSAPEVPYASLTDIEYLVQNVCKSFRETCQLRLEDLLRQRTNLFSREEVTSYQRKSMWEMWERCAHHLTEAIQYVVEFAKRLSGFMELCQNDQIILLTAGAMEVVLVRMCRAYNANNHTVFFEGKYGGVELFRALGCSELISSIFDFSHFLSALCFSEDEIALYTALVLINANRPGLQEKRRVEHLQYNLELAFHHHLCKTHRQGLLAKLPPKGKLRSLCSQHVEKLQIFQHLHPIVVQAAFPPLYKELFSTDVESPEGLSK
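Read-out: Photinus luciferase luminescence; inhibitors lower reporter signal. Insect Schneider cells with Gal4-ROR gamma fusion under metallothionein promoter, UAS reporter; 700 uM final copper sulfate induction, 20 hr, ambient temperature.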
* hit, by the source's call; [ ] = dose if it differs, or a comment. Calls come from the whole dose curve; as a rule, active = well fitted curve in the direction sought with a large enough effect; inconclusive = small, poorly fitted or top-dose-only effect, or another doubt; inactive = no such curve, though single readings can be large; an effect the other way counts as inactive or inconclusive. Potency is the fitted concentration of half-maximal effect.

How did COC(=O)c1ccccc1NC(=O)CSc1nnnn1-c1ccc(C)cc1C do in these assays?
Gal4-VP16 FLuc: 7%; KB-3-1 cytotox: inactive; MCF10A rereplic: 13µM*; KB-V1 MDR tox: inactive; SW480 rereplic: inconclusive; RORgamma inh: -5%

How did COCCC(=O)N1CCC(Oc2ccc(C(=O)NC3Cc4ccccc4C3)cc2)CC1 do in these assays?
Gal4-VP16 FLuc: -4%; KB-3-1 cytotox: inactive; MCF10A rereplic: 13%; KB-V1 MDR tox: 4.1µM*; SW480 rereplic: 2%; RORgamma inh: -1%

What do the screens show for `Cc1ccc(-n2c3nc(=O)[nH]c(=O)c-3cc3c(C)nn(-c4ccccc4)c32)cc1Cl`?
KB-3-1 cytotox: inconclusive; KB-V1 MDR tox: inactive

Results for CC(C)(CNC(=O)c1ccc(Br)o1)CNC(=O)c1ccc(Br)o1 ?
KB-3-1 cytotox: inactive; MCF10A rereplic: 0%; KB-V1 MDR tox: inactive; SW480 rereplic: 2%

How did Cc1c(C(=O)NCc2ccc3c(c2)OCO3)sc(=O)n1Cc1ccc(-c2ccccc2)cc1 do in these assays?
KB-3-1 cytotox: inactive; KB-V1 MDR tox: inconclusive

What do the screens show for `N#CC1=C(N)SC(N)=C(C#N)C1Cc1ccccc1`?
Gal4-VP16 FLuc: 4%; KB-3-1 cytotox: inactive; MCF10A rereplic: inconclusive; KB-V1 MDR tox: inactive; SW480 rereplic: -5%; RORgamma inh: 7%

How did COC(=O)c1ccc(NS(=O)(=O)c2cc(-c3cc(C)no3)ccc2OC)cc1 do in these assays?
Gal4-VP16 FLuc: 0%; KB-3-1 cytotox: 5.8µM*; MCF10A rereplic: 25%; KB-V1 MDR tox: inconclusive; SW480 rereplic: 18µM*; RORgamma inh: 10%

What do the screens show for `CN1CCCC1CCOC(C)(c1ccccc1)c1ccc(Cl)cc1` (configuration not stated)?
KB-3-1 cytotox: inactive; MCF10A rereplic: 13%; KB-V1 MDR tox: inconclusive; SW480 rereplic: 7.1µM*

How did O=C(O)CSc1nc(-c2ccccc2)nc2c1oc1ccccc12 do in these assays?
Gal4-VP16 FLuc: -5%; KB-3-1 cytotox: inactive; MCF10A rereplic: 0%; KB-V1 MDR tox: inactive; SW480 rereplic: -5%; RORgamma inh: 3%

What do the screens show for `S=c1[nH]nc(-c2ccccc2)n1-c1ccccc1`?
KB-3-1 cytotox: inactive; KB-V1 MDR tox: inactive

What do the screens show for `NS(=O)(=O)c1ccc(NC(=S)NCC2CCCO2)cc1` (configuration not stated)?
Gal4-VP16 FLuc: 4%; KB-3-1 cytotox: inactive; MCF10A rereplic: 10%; KB-V1 MDR tox: inactive; SW480 rereplic: -3%; RORgamma inh: -17%

How did O=[N+]([O-])c1ccc(NNC(=S)Nc2ccc(F)cc2)cc1 do in these assays?
Gal4-VP16 FLuc: 11µM*; KB-3-1 cytotox: inconclusive; MCF10A rereplic: -1%; KB-V1 MDR tox: 21µM*; SW480 rereplic: -2%; RORgamma inh: inconclusive

How did O=C(c1ccc2c3n(nc2c1)-c1ccccc1CO3)N1CCOCC1 do in these assays?
Gal4-VP16 FLuc: -22%; KB-3-1 cytotox: 7.3µM*; MCF10A rereplic: 16%; KB-V1 MDR tox: inconclusive; SW480 rereplic: -2%; RORgamma inh: inconclusive

What do the screens show for `Cc1ccc2[nH]c(O)c(N=Nc3nc4ccccc4s3)c2c1`?
Gal4-VP16 FLuc: -2%; KB-3-1 cytotox: inconclusive; MCF10A rereplic: -9%; KB-V1 MDR tox: 13µM*; SW480 rereplic: 1%; RORgamma inh: 2.8µM*

Results for CCC1([N+](=O)[O-])COC(C=Cc2ccccc2)OC1 (configuration not stated) ?
KB-3-1 cytotox: inactive; MCF10A rereplic: -11%; KB-V1 MDR tox: inactive; SW480 rereplic: -3%
